{
  "source": "paper PMC8384837",
  "about": "“Expanding the binding specificity for RNA recognition by a PUF domain”",
  "assay_in_all_cases": "yeast three-hybrid, YBZ-1, SC-Leu-His + 0.5 mM 3-AT, 4 days",
  "settings_in_all_cases": "tags: N-Gal4 AD-HA kept; label: inside an RPR1-promoter hybrid RNA with tandem MS2 sites; ssRNA",
  "key": {"PUM1 PUF domain R1-KVR": {"molecular_target": "PUM1 PUF domain R1-KVR (Homo sapiens, UniProt Q14671 828-1176, S863K;R864V;Q867R)", "sequence (Q14671 828-1176 S863K/R864V/Q867R)": "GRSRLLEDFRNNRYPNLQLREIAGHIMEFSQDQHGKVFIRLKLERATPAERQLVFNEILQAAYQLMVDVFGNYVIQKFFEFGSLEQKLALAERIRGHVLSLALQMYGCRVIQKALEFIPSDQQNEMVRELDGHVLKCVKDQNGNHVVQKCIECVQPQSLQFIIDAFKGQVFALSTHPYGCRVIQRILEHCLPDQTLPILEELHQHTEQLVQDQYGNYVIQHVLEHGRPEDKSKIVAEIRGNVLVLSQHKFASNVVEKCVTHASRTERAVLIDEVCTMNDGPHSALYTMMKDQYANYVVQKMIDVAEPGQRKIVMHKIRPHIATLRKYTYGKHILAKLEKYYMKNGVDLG", "in_short": "(§1)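 Pumilio-1 PUF domain libraries, randomized (NNK) at the three base-contacting residues of each repeat, were co-expressed with matching RNA elements from a centromeric plasmid in strain YBZ-1 (LexA–MS2 coat fusion, HIS3 reporter). Transformants were plated on SC-Leu (input) and SC-Leu-His + 0.5 mM 3-AT (selection) for four days, and repeat regions were PCR-amplified and Illumina-sequenced. The interaction score is the log2 change in variant frequency from input to selection, with pseudocount 1 where absent.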"}, "PUM1 PUF domain R1-RLC": {"molecular_target": "PUM1 PUF domain R1-RLC (Homo sapiens, UniProt Q14671 828-1176, S863R;R864L;Q867C)", "sequence (Q14671 828-1176 S863R/R864L/Q867C)": "as the sequence (Q14671 828-1176 S863K/R864V/Q867R) above, with K36R, V37L, R40C counted along it", "in_short": "as §1"}, "PUM1 PUF domain R3-VFA": {"molecular_target": "PUM1 PUF domain R3-VFA (Homo sapiens, UniProt Q14671 828-1176, C935V;R936F;Q939A)", "sequence (Q14671 828-1176 C935V/R936F/Q939A)": "as the sequence (Q14671 828-1176 S863K/R864V/Q867R) above, with K36S, V37R, R40Q, C108V, R109F, Q112A counted along it", "in_short": "as §1"}, "PUM1 PUF domain R8-MRR": {"molecular_target": "PUM1 PUF domain R8-MRR (Homo sapiens, UniProt Q14671 828-1176, N1122M;Y1123R;Q1126R)", "sequence (Q14671 828-1176 N1122M/Y1123R/Q1126R)": "as the sequence (Q14671 828-1176 S863K/R864V/Q867R) above, with K36S, V37R, R40Q, N295M, Y296R, Q299R counted along it", "in_short": "as §1"}, "PUM1 PUF domain R8-VYP": {"molecular_target": "PUM1 PUF domain R8-VYP (Homo sapiens, UniProt Q14671 828-1176, N1122V;Q1126P)", "sequence (Q14671 828-1176 N1122V/Q1126P)": "as the sequence (Q14671 828-1176 S863K/R864V/Q867R) above, with K36S, V37R, R40Q, N295V, Q299P counted along it", "in_short": "as §1"}, "PUM1 PUF domain R5-RWS": {"molecular_target": "PUM1 PUF domain R5-RWS (Homo sapiens, UniProt Q14671 828-1176, C1007R;R1008W;Q1011S)", "sequence (Q14671 828-1176 C1007R/R1008W/Q1011S)": "as the sequence (Q14671 828-1176 S863K/R864V/Q867R) above, with K36S, V37R, R40Q, C180R, R181W, Q184S counted along it", "in_short": "as §1"}, "PUM1 PUF domain R5-PHG": {"molecular_target": "PUM1 PUF domain R5-PHG (Homo sapiens, UniProt Q14671 828-1176, C1007P;R1008H;Q1011G)", "sequence (Q14671 828-1176 C1007P/R1008H/Q1011G)": "as the sequence (Q14671 828-1176 S863K/R864V/Q867R) above, with K36S, V37R, R40Q, C180P, R181H, Q184G counted along it", "in_short": "as §1"}, "PUM1 PUF domain R3-PWL": {"molecular_target": "PUM1 PUF domain R3-PWL (Homo sapiens, UniProt Q14671 828-1176, C935P;R936W;Q939L)", "sequence (Q14671 828-1176 C935P/R936W/Q939L)": "as the sequence (Q14671 828-1176 S863K/R864V/Q867R) above, with K36S, V37R, R40Q, C108P, R109W, Q112L counted along it", "in_short": "as §1"}, "PUM1 PUF domain R4-APM": {"molecular_target": "PUM1 PUF domain R4-APM (Homo sapiens, UniProt Q14671 828-1176, N971A;H972P;Q975M)", "sequence (Q14671 828-1176 N971A/H972P/Q975M)": "as the sequence (Q14671 828-1176 S863K/R864V/Q867R) above, with K36S, V37R, R40Q, N144A, H145P, Q148M counted along it", "in_short": "as §1"}, "PUM1 PUF domain R3-ACF": {"molecular_target": "PUM1 PUF domain R3-ACF (Homo sapiens, UniProt Q14671 828-1176, C935A;R936C;Q939F)", "sequence (Q14671 828-1176 C935A/R936C/Q939F)": "as the sequence (Q14671 828-1176 S863K/R864V/Q867R) above, with K36S, V37R, R40Q, C108A, R109C, Q112F counted along it", "in_short": "as §1"}},
  "data": [
    {"sequence": "GGCUAGAACUAGUGGAUCCCCCGGCGCCCGGCGGCUCGAGCCCGGGUAAGUGUAAAUUGUCUGCAUGCCGCCGGGCGCCAUGCCUGCAGGUCGACUCUAGAAAACAUG", "values": [
      {"measurement": "binding signal", "setting": "PUM1 PUF domain R1-KVR", "value": "5.73 log2 enrichment (interaction score)"},
      {"measurement": "binding signal", "setting": "PUM1 PUF domain R1-RLC", "value": "1.93 log2 enrichment (interaction score)"}
    ]},
    {"sequence": "GGCUAGAACUAGUGGAUCCCCCGGCGCCCGGCGGCUCGAGCCCGGGUAAGUGUAAGUAGUCUGCAUGCCGCCGGGCGCCAUGCCUGCAGGUCGACUCUAGAAAACAUG", "values": [
      {"measurement": "binding signal", "setting": "PUM1 PUF domain R3-VFA", "value": "2.39 log2 enrichment (interaction score)"}
    ]},
    {"sequence": "GGCUAGAACUAGUGGAUCCCCCGGCGCCCGGCGGCUCGAGCCCGGGUAAGCGUAAAUAGUCUGCAUGCCGCCGGGCGCCAUGCCUGCAGGUCGACUCUAGAAAACAUG", "values": [
      {"measurement": "binding signal", "setting": "PUM1 PUF domain R8-MRR", "value": "2.54 log2 enrichment (interaction score)"},
      {"measurement": "binding signal", "setting": "PUM1 PUF domain R8-VYP", "value": "3.87 log2 enrichment (interaction score)"}
    ]},
    {"sequence": "GGCUAGAACUAGUGGAUCCCCCGGCGCCCGGCGGCUCGAGCCCGGGUAAGUGUUAAUAGUCUGCAUGCCGCCGGGCGCCAUGCCUGCAGGUCGACUCUAGAAAACAUG", "values": [
      {"measurement": "binding signal", "setting": "PUM1 PUF domain R5-RWS", "value": "6.47 log2 enrichment (interaction score)"},
      {"measurement": "binding signal", "setting": "PUM1 PUF domain R5-PHG", "value": "4.37 log2 enrichment (interaction score)"}
    ]},
    {"sequence": "GGCUAGAACUAGUGGAUCCCCCGGCGCCCGGCGGCUCGAGCCCGGGUAAGUGUAAUUAGUCUGCAUGCCGCCGGGCGCCAUGCCUGCAGGUCGACUCUAGAAAACAUG", "values": [
      {"measurement": "binding signal", "setting": "PUM1 PUF domain R3-VFA", "value": "2.77 log2 enrichment (interaction score)"},
      {"measurement": "binding signal", "setting": "PUM1 PUF domain R3-PWL", "value": "3.68 log2 enrichment (interaction score)"}
    ]},
    {"sequence": "GGCUAGAACUAGUGGAUCCCCCGGCGCCCGGCGGCUCGAGCCCGGGUAAGUGUAAAUCGUCUGCAUGCCGCCGGGCGCCAUGCCUGCAGGUCGACUCUAGAAAACAUG", "values": [
      {"measurement": "binding signal", "setting": "PUM1 PUF domain R1-KVR", "value": "1.81 log2 enrichment (interaction score)"},
      {"measurement": "binding signal", "setting": "PUM1 PUF domain R1-RLC", "value": "3.21 log2 enrichment (interaction score)"}
    ]},
    {"sequence": "GGCUAGAACUAGUGGAUCCCCCGGCGCCCGGCGGCUCGAGCCCGGGUAAGUGUAAAUAGUCUGCAUGCCGCCGGGCGCCAUGCCUGCAGGUCGACUCUAGAAAACAUG", "values": [
      {"measurement": "binding signal", "setting": "PUM1 PUF domain R4-APM", "value": "4.28 log2 enrichment (interaction score)"},
      {"measurement": "binding signal", "setting": "PUM1 PUF domain R3-ACF", "value": "4.04 log2 enrichment (interaction score)"},
      {"measurement": "binding signal", "setting": "PUM1 PUF domain R3-PWL", "value": "2.76 log2 enrichment (interaction score)"},
      {"measurement": "binding signal", "setting": "PUM1 PUF domain R8-MRR", "value": "1.68 log2 enrichment (interaction score)"},
      {"measurement": "binding signal", "setting": "PUM1 PUF domain R8-VYP", "value": "2.77 log2 enrichment (interaction score)"},
      {"measurement": "binding signal", "setting": "PUM1 PUF domain R5-PHG", "value": "4.89 log2 enrichment (interaction score)"}
    ]},
    {"sequence": "GGCUAGAACUAGUGGAUCCCCCGGCGCCCGGCGGCUCGAGCCCGGGUAAGUGUAUAUAGUCUGCAUGCCGCCGGGCGCCAUGCCUGCAGGUCGACUCUAGAAAACAUG", "values": [
      {"measurement": "binding signal", "setting": "PUM1 PUF domain R4-APM", "value": "2.03 log2 enrichment (interaction score)"}
    ]},
    {"sequence": "GGCUAGAACUAGUGGAUCCCCCGGCGCCCGGCGGCUCGAGCCCGGGUAAGUGUACAUAGUCUGCAUGCCGCCGGGCGCCAUGCCUGCAGGUCGACUCUAGAAAACAUG", "values": [
      {"measurement": "binding signal", "setting": "PUM1 PUF domain R4-APM", "value": "2.11 log2 enrichment (interaction score)"}
    ]}
  ]
}
